A number with no mark means an inactive call. Results filed as inconclusive are left out. Active and inactive are the calls of the source. Unless noted, calls follow the shape of the dose curve; as a rule, active = well fitted curve in the direction sought with a large enough effect in the repeat runs; inconclusive = weak or mixed curves; inactive = no such curve, though single readings can be large; an effect the other way counts as inactive or inconclusive.

Assay [1] is described as follows: qHTS assay to identify small molecule antagonists of the sonic hedgehog signaling (Shh) pathway (AID 1259369; calls by dose curve; also: nearly all actives have a fitted effect of over 45% in size; also: potency is read from the fitted curve at half-maximal effect). The essentials:
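3T3Gli1-Luc, conditioned-medium-stimulated, 24hr cpd, 37C/5% CO2; Gli1-driven firefly Luc luminescence after 30min RT with luciferase reagent. Cells plated 4hr before cpd.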

Assay [2] in a line: qHTS assay to identify small molecule agonists of the androgen receptor (AR) signaling pathway in the presence of an antagonist - cell viability counter screen (AID 1259379).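 Also: MDA-kb2 human breast cancer cells carrying an MMTV luciferase reporter; series mostly up to about 92 µM; nearly all actives have a fitted effect of over 25% in size.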 The essentials:
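Cells: MDA-kb2 (MMTV-luc, AR and GR elements), 3,000/well, 5 hr settle. Added: nilutamide 3.0uM final, then compounds (15 conc.). Incubation: 16 hr, 37C, no CO2. Read-out: CellTiter-Fluor, 1 hr, fluorescence.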

Assay [3] can be described thus: qHTS assay to identify small molecule agonists of the estrogen receptor beta (ER-beta) signaling pathway - cell viability counter screen (AID 1259380). Also: nearly all actives have a fitted effect of over 30% in size. Summed up:
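HEK293T ER-beta-UAS-bla; 2% CS-FBS; 6 hr pre-plate, 16 hr cpd at 37C/5% CO2; LiveBLAzer read first, then CellTiter-Glo 30 min RT, luminescence.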

Assay [4] addresses Androgen receptor (Homo sapiens) (UniProt P10275). Description: qHTS assay to identify small molecule agonists of the androgen receptor (AR) signaling pathway in the presence of an antagonist (AID 1259381; calls by dose curve; also: nearly all actives have a fitted effect of over 15% in size). Summed up: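 MDA-kb2 cells, 3,000/well, rested 5hr at 37C/0% CO2 → nilutamide 3.0uM final or buffer → compounds, 15 conc. → 16hr at 37C → ONE-Glo, 30min RT → luminescence.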

Assay [5] can be described thus: qHTS assay to identify small molecule antagonists of the estrogen receptor beta (ER-beta) signaling pathway - cell viability counter screen (AID 1259382). Also: nearly all actives have a fitted effect of over 55% in size. Also: potency is read from the fitted curve at half-maximal effect. The essentials: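 Cells: ER-beta-UAS-bla HEK293T, 2,000/well, 2% CS-FBS, 6 hr settle. Cpd + E2 (1nM final), 16 hr, 37C/5% CO2. Bla FRET substrate 2 hr RT, then CellTiter-Glo 30 min RT, luminescence.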
Assay [6] addresses Estrogen receptor (Homo sapiens) (UniProt P03372). Description: qHTS assay to identify small molecule agonists of the estrogen receptor alpha (ER-alpha) signaling pathway in the presence of an antagonist (AID 1259383; calls by dose curve; also: top concentration of the series differs between compounds; nearly all actives have a fitted effect of over 15% in size). Summed up:
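VM7Luc4E2, endog. ER-alpha + 4×ERE-luc; charcoal-stripped FBS, phenol red-free, 5 d; 24hr plating; +10.0nM ICI-182,780 (final); cpds 15 conc, 22hr, 37C/5% CO2; ONE-Glo luminescence.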

Assay [7] is described as follows: qHTS assay to identify small molecule agonists or antagonists of the thyroid stimulating hormone receptor (TSHR) signaling pathway - wild type cell line counter screen (AID 1259384; calls by dose curve). The essentials:
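Counter screen in untransfected Hek293: compounds (15-point titration, triplicate) plus phosphodiesterase inhibitor Ro20-1724 added after 18 h plating; 30 min RT. Intracellular cAMP via competitive d2/cryptate immunoassay, 1 h incubation.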

Assay [8] concerns the target Thyrotropin receptor (Homo sapiens) (UniProt P16473). Put plainly: qHTS assay to identify small molecule antagonists of the thyroid stimulating hormone receptor (TSHR) signaling pathway (AID 1259385; calls by dose curve; also: nearly all actives have a fitted effect of over 20% in size). The essentials: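 Antagonist mode: compound-treated TSHR-expressing HEK293 cells were stimulated with 1.5 ng/mL TSH (final) in presence of Ro20-1724 for 30 min at RT. HTRF cAMP detection after 1 h; each compound tested at 15 concentrations, triplicate.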

A short description of assay [9]: qHTS assay to identify small molecule agonists of the estrogen receptor alpha (ER-alpha) signaling pathway in the presence of an antagonist - cell viability counter screen (AID 1259386).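 Also: series mostly up to about 92 µM; cells exposed to compounds for 22 h at 37 °C before the viability read; nearly all actives have a fitted effect of over 30% in size.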 Summed up:
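VM7Luc4E2, stripped-serum pre-culture 5 d; 24hr plating; +ICI-182,780 10.0nM final; cpds 15 conc, 22hr, 37C/5% CO2; CellTiter-Fluor added at 21hr, fluorescence 1hr later.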

In assay [10] the target is Progesterone receptor (Homo sapiens) (UniProt P06401). Put plainly: qHTS assay to identify small molecule agonists of the progesterone receptor (PR) signaling pathway (AID 1346784; calls by dose curve; also: nearly all actives have a fitted effect of over 30% in size). Summed up:
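Using charcoal-stripped serum (2%) to limit endogenous steroids, PR-UAS-bla HEK 293T cells received compounds for 16 hr at 37C after 6 hr plating; beta-lactamase FRET fluorescence was recorded following 2 hr substrate loading at room temperature.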

The target is the same in assay [11]. Description: qHTS assay to identify small molecule antagonists of the progesterone receptor (PR) signaling pathway (AID 1346795; active = well fitted inhibition curve with a large enough effect in the signal ratio in the repeat runs, not every such curve was filed as active; the % refers to the signal ratio; also: potency is read from the fitted curve at half-maximal effect). The essentials: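 Inhibition of R5020-induced (1 nM final) beta-lactamase reporter signal in PR-UAS-bla HEK293T cells was scored by FRET fluorescence after overnight (16 hr) compound treatment.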
Assay [12] is described as follows: qHTS assay to identify small molecule antagonists of the TGF-beta/Smad signaling pathway - cell viability counter screen (AID 1346824). Also: nearly all actives have a fitted effect of over 50% in size. The essentials:
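Cytotoxicity counter-screen run in the same wells as the beta-lactamase Smad reporter read: CellTiter-Glo luminescence after 30 min at room temperature. HEK 293T SBE-bla cells had 5 hr compound exposure at 37 C with TGF-beta1 (0.25 ng/mL stock).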

Assay [13] in a line: qHTS assay to identify small molecule agonists of the TGF-beta/Smad signaling pathway - cell viability counter screen (AID 1346829). Also: top concentration of the series differs between compounds; nearly all actives have a fitted effect of over 45% in size. The essentials: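 Here the cytotoxicity of library compounds is measured in SBE-bla HEK 293T cells treated for 5 hr, using CellTiter-Glo added to wells already read for the beta-lactamase reporter.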
A short description of assay [14]: qHTS assay to identify small molecule agonists of the TGF-beta/Smad signaling pathway (AID 1346859; active = well fitted activation curve with a large enough effect in the signal ratio in the repeat runs, not every such curve was filed as active; the % refers to the signal ratio; also: series mostly up to about 77 µM). The essentials: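 Stable Smad binding element-beta-lactamase HEK 293T cells; 5 hr compound exposure at 37 C under 5% CO2; 2 hr room-temperature substrate step; fluorescence excited at 405 nm, collected at 460 nm and 530 nm.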
The target in assay [15] is Thyrotropin-releasing hormone receptor (Homo sapiens) (UniProt P34981). Put plainly: qHTS assay to identify small molecule antagonists of the thyrotropin-releasing hormone receptor (TRHR) signaling pathway (AID 1346877; active = well fitted inhibition curve with a large enough effect in the repeat runs, not every such curve was filed as active; also: series mostly up to about 51 µM). Summed up:
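Intracellular calcium fluorescence, read kinetically every second over 3 min, reports TRH-evoked signalling in HEK293 cells carrying TRHR. Test compounds were added 5 min ahead of a 1 nM TRH challenge.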

Assay [16] shares this target. Description: qHTS assay to identify small molecule agonists of the thyrotropin-releasing hormone receptor (TRHR) signaling pathway (AID 1346891; calls by dose curve;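 also: HEK293 cells expressing TRHR with calcium dye readout; series mostly up to about 58 µM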). The essentials:
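In 1536-format, 1500 TRHR-Hek293 cells per well grew 18 h, took up calcium dye for 2 h at 37 °C, received compound, and were read kinetically; 15-point titrations, triplicates.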

A short description of assay [17]: qHTS assay to identify small molecule antagonists of the progesterone receptor (PR) signaling pathway - cell viability counter screen (AID 1346798). Also: series mostly up to about 92 µM; nearly all actives have a fitted effect of over 50% in size. Summed up: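 ATP content as viability readout: CellTiter-Glo luminescence, 30 min room temperature, in PR-UAS-bla HEK293T cells after 16 hr compound/R5020 treatment at 37C and 5% CO2.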
Assay [18] can be described thus: qHTS assay to identify small molecule agonists of the progesterone receptor (PR) signaling pathway - cell viability counter screen (AID 1346799; calls by dose curve; also: nearly all actives have a fitted effect of over 45% in size). The essentials:
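Cytotoxicity in PR-bla HEK293T cells: 16 h compound, 37C; CellTiter-Glo added post-FRET read; luminescence after 30 min RT.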

Sequence of Estrogen receptor (Homo sapiens) (P03372 whole entry, looked up): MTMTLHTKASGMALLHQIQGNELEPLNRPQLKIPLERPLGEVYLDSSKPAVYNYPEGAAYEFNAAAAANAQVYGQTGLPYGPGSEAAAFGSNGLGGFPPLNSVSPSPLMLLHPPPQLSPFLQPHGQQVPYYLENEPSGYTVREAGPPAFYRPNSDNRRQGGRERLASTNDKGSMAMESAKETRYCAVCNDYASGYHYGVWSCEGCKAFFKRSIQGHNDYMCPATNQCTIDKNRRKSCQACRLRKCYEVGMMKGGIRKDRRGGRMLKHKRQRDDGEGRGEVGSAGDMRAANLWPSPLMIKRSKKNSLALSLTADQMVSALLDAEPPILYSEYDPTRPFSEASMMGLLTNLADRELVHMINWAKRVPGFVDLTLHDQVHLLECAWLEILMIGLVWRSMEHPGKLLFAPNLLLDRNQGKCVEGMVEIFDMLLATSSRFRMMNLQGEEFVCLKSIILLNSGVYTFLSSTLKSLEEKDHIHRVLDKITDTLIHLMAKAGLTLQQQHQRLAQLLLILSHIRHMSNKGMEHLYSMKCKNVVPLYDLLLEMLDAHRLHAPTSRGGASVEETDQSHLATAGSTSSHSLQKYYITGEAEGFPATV
Sequence of Thyrotropin receptor (Homo sapiens) (P16473 whole entry, looked up): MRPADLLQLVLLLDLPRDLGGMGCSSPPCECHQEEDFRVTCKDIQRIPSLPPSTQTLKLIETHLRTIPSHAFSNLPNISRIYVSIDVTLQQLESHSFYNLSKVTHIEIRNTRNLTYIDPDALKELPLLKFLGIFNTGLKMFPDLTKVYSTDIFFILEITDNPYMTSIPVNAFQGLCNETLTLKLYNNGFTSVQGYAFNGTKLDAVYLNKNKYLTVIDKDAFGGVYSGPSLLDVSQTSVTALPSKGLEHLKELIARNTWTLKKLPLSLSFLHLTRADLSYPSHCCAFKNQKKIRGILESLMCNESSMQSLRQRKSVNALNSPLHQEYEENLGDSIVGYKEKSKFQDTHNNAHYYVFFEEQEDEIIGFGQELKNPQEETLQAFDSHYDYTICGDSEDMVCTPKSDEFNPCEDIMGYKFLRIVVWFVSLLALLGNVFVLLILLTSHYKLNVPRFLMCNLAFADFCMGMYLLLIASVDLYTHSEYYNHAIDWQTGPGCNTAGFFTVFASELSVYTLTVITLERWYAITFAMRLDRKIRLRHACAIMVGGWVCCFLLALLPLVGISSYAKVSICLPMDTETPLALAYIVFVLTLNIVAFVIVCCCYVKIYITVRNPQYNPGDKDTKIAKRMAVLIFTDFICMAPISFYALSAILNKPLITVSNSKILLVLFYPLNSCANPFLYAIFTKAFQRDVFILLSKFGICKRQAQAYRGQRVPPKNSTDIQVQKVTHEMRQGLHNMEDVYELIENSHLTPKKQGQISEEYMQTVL
Sequence of Thyrotropin-releasing hormone receptor (Homo sapiens) (P34981 whole entry, looked up): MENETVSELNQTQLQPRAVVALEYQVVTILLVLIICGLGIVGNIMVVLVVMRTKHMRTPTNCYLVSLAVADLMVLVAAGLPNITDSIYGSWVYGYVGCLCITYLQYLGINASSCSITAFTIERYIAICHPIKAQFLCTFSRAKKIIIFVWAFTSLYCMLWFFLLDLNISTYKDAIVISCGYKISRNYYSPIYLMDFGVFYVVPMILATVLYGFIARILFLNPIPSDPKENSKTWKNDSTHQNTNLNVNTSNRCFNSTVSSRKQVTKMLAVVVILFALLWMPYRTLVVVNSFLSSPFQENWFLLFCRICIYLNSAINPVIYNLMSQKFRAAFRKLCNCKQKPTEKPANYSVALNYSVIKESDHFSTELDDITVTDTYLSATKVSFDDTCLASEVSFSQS
Sequence of Androgen receptor (Homo sapiens) (P10275 whole entry, looked up): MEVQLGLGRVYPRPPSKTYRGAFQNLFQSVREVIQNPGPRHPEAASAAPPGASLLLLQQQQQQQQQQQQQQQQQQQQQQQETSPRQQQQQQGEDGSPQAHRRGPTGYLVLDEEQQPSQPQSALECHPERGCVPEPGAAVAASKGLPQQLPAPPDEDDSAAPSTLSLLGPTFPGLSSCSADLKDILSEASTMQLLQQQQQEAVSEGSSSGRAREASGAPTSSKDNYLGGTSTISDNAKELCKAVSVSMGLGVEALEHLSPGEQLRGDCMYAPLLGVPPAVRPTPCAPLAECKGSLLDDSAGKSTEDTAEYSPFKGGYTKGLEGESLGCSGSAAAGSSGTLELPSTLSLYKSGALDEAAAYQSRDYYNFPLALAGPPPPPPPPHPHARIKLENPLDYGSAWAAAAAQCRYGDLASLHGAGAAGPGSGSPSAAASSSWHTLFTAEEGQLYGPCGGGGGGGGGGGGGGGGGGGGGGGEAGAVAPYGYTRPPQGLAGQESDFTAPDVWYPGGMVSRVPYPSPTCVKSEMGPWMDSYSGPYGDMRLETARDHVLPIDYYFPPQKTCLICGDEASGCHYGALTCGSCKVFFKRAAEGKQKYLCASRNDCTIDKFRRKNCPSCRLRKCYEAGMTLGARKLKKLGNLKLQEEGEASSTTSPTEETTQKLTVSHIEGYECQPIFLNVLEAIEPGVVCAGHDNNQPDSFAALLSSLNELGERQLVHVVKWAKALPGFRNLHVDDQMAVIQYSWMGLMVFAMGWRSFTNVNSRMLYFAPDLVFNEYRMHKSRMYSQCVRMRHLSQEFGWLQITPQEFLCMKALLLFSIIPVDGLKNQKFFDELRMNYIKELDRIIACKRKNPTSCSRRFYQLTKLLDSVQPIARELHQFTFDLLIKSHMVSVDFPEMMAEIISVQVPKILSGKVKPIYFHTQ
Sequence of Progesterone receptor (Homo sapiens) (P06401 whole entry, looked up): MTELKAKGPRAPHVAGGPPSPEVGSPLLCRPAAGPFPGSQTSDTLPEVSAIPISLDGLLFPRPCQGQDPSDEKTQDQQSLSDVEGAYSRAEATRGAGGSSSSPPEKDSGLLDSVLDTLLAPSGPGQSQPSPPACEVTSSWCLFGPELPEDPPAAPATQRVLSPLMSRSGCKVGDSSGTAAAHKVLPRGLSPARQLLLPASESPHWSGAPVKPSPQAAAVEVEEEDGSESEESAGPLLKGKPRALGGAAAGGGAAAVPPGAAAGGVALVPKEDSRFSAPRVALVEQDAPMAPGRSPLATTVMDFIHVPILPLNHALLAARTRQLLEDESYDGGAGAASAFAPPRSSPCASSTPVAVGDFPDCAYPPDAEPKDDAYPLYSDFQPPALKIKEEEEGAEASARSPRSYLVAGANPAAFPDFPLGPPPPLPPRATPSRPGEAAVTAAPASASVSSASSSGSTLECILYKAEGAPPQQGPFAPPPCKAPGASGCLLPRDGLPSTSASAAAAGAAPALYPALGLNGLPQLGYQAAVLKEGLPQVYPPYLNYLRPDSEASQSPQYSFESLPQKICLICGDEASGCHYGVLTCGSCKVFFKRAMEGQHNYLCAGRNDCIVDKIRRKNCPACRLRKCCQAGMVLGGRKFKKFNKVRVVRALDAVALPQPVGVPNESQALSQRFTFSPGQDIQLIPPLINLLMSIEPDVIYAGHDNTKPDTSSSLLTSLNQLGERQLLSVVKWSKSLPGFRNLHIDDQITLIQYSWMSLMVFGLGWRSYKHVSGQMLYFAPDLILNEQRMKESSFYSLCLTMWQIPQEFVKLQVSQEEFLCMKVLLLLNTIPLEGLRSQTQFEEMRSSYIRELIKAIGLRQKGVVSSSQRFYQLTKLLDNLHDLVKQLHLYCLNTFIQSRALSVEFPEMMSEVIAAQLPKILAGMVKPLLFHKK

Consider `COc1cc2c(cc1OC)-c1cc(=Nc3c(C)cc(C)cc3C)n(C)c(=O)n1CC2`, for which the Potency in [1] is 0.596 µM (active); in assay [11], 26.6 µM (active). Besides, the Potency entry in [2], in [3], in assay [4], in [5], in [6] and in assay [8] was “inactive” throughout. The Potency result in [9], in assay [10] and in assay [16] was “inactive” each time. The compound was called inactive in [7], in assay [12], in assay [13], in assay [14] and in assay [15].

`ON(Cc1ccccc1)Cc1ccccc1`: the Potency entry in [1], in [2], in assay [3], in assay [4], in assay [5] and in assay [6] was “inactive” each time. The Potency entry in [8], in assay [9], in [10], in assay [11], in assay [17] and in [18] was “inactive” in each case. In addition, in [16], the Potency result was “inactive”. For the same compound, the compound was classed as inactive in [7], in assay [12], in [13], in [14] and in [15].

On to `CC(N)CN` (stereo unspecified), for which the Potency result in assay [1], in assay [2], in [3], in [5], in assay [6] and in assay [9] was “inactive” each time. The Potency entry in [10], in [11], in assay [17] and in assay [18] was “inactive” in each case. The compound was called inactive in assay [7], in [12], in assay [13], in assay [14] and in assay [15].

For `Nc1ccc(S(=O)(=O)O)c(N)c1`, the Potency result in [1], in assay [2], in assay [3], in assay [5], in [6] and in [9] was “inactive” each time. In addition, the Potency result in assay [10], in assay [11], in assay [17] and in [18] was “inactive” throughout. In addition, the result in assay [7], in assay [12], in assay [13] and in assay [14] was inactive.

Consider `CCC(C)(O)CCC=C(C)C` (stereo unspecified), for which the Potency entry in assay [1], in assay [2], in assay [3], in assay [5], in assay [6] and in assay [9] was “inactive” each time. Besides, the Potency entry in assay [10], in assay [11], in assay [18] and in [16] was “inactive” each time. For the same compound, the compound was classed as inactive in assay [12], in assay [13], in [14] and in [15].

On to `CSc1ccc(Oc2ccc(S(N)(=O)=O)cc2CN(C)C)cc1C`, for which the Potency in assay [1] was 5.45 µM (active); in assay [5], 27.3 µM (active). The Potency result in assay [2], in assay [4], in assay [6], in assay [10], in assay [18] and in assay [16] was “inactive” in each case. Further, the compound was classed as inactive in assay [7], in assay [12], in [13], in [14] and in assay [15].

For the compound `OCC1CC=CCC1` (stereo unspecified), the Potency result in assay [1], in [2], in assay [3], in assay [4], in assay [5] and in [8] was “inactive” in each case. Further, the Potency entry in assay [9], in assay [10], in assay [11], in [17] and in assay [18] was “inactive” in each case. Further, the result in [12], in assay [13] and in assay [14] was inactive.

Take `O=C(NCCCN1CCOCC1)c1ccc(Cl)cc1`: the Potency result in assay [1], in assay [2], in [3], in [5], in [6] and in [8] was “inactive” in each case. Also, the Potency result in assay [9], in assay [10], in assay [11], in assay [17] and in assay [18] was “inactive” each time. Also, the compound was called inactive in assay [7], in [12], in [13] and in assay [14].

Consider `C[C@@H]1C[C@H]2[C@@H]3CCC4=CC(=O)C=C[C@]4(C)[C@@]3(F)[C@@H](O)C[C@]2(C)[C@@]1(O)C(=O)CO`, for which the Potency in assay [1] is 0.492 µM (active). For the same compound, the Potency entry in [2], in assay [3] and in assay [5] was “inactive” in each case. For the same compound, the call in assay [12], in assay [13] and in [14] was inactive.

In the case of `COCC(O)CO` (stereo unspecified), the Potency result in assay [1], in assay [2], in assay [3], in assay [5], in assay [6] and in assay [8] was “inactive” in each case. The Potency result in assay [9], in assay [10], in assay [11], in assay [17], in assay [18] and in assay [16] was “inactive” each time. Moreover, the call in [7], in [12], in [13], in [14] and in assay [15] was inactive.

`O=[N+]([O-])c1cccc(S(=O)(=O)NCCNS(=O)(=O)c2cccc([N+](=O)[O-])c2)c1`: the Potency result in assay [1], in assay [2], in assay [3], in assay [4], in [5] and in assay [6] was “inactive” each time. In addition, the Potency result in [9], in assay [10], in assay [11], in assay [17], in assay [18] and in [16] was “inactive” each time. In addition, the call in assay [12], in assay [13], in assay [14] and in assay [15] was inactive.

Turning to `CCN(Cc1cccc(S(=O)(=O)O)c1)c1ccc(C(=C2C=CC(=[N+](CC)Cc3cccc(S(=O)(=O)[O-])c3)C=C2)c2ccccc2)cc1`, the Potency entry in assay [1], in assay [2], in assay [3], in [5], in assay [6] and in assay [8] was “inactive” each time. Besides, the Potency entry in assay [9], in [10], in assay [11], in assay [17], in assay [18] and in assay [16] was “inactive” each time. The compound was classed as inactive in assay [7], in assay [12], in assay [13], in assay [14] and in [15].

As for `O=C(O)c1cccnc1C(=O)O`, the Potency result in assay [1], in [2], in [3], in [5], in assay [6] and in assay [8] was “inactive” throughout. The Potency entry in assay [9], in assay [10], in assay [11], in assay [17] and in assay [18] was “inactive” throughout. Also, the compound was classed as inactive in assay [7], in [12], in assay [13] and in [14].
